Assay in all cases: qHTS profiling for inhibitors of Plasmodium falciparum proliferation (AID 504749); also: nearly all actives have a fitted effect of over 60% in size
Details in all cases: P. falciparum in erythrocytes, SYBR Green DNA, 72 h; series mostly up to 28.7 µM

Test [1] has as its system CP265. The gist of the method: (§1)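 Quantitative HTS: compounds pinned into medium, infected erythrocytes added (0.3% parasitemia, 2.5% hematocrit), 72 h culture at 37 C under 5% CO2. Saponin/Triton lysis with SYBR Green I, overnight RT, then fluorescence read.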
The test system of test [2] is CP269. Put shortly: as §1
Test [3] relates to CP286. Put shortly:
as §1

For test [4], the system named is CP291. Put shortly: as §1
Test [5] deals with CP297. The gist of the method: as §1
Test [6] deals with CP305. Put shortly: as §1
Test [7] relates to CP268. The gist of the method:
as §1

Test [8] concerns CP315. Put shortly:
as §1

For test [9], the system named is CP325. Put shortly: as §1
For test [10], the system named is CP266. Put shortly: as §1

Molecules are shown by their SMILES. Results filed as inconclusive are left out. Active and inactive are the calls of the source. Calls follow the shape of the dose curve; as a rule, active = well fitted inhibition curve with a large enough effect; inconclusive = small, poorly fitted or top-dose-only effect; inactive = flat fitted curve, though single readings scatter.

In PubChem BioAssay (NCATS) one finds Potency data, which are given here for 27 compounds.
Potency is read from the fitted curve at half-maximal effect.

Regarding `COC(=O)C1=C(C#N)NC(C)=C(C(=O)OC(C)C)C1c1cccc([N+](=O)[O-])c1` (stereo unspecified), the Potency in [1] was 10 µM (active); in test [2], 13.5 µM (active); in [3], 10 µM (active); in test [4], 16.9 µM (active); in test [5] it was 13.5 µM (active); in [6], 13.5 µM (active).

In the case of `COC(=O)CCC(=O)CN`, the Potency entry in test [1], in test [7], in test [2], in test [3], in test [4] and in [5] was “inactive” in each case. The Potency result in test [6], in [8] and in test [9] was “inactive” in each case.

In the case of `CCCCC(CC)COC(=O)CC(C(=O)OCC(CC)CCCC)S(=O)(=O)O` (stereo unspecified), the Potency result in test [10], in test [7], in test [2], in test [4], in test [5] and in test [6] was “inactive” each time. Also, the Potency entry in test [8] and in test [9] was “inactive” each time.

With `CN=C(NC#N)Nc1ccc(C2=NNC(=O)C[C@@H]2C)cc1`, the Potency entry in [1] and in test [3] was “inactive” in each case.

As to `CN(C)CCCN1c2ccccc2C(C)(C)c2ccccc21`, the Potency entry in test [2], in [3], in test [5], in test [6], in test [8] and in [9] was “inactive” throughout.

For `O=C1CSC2(CCN(CCCN3c4ccccc4Sc4ccc(Cl)cc43)CC2)N1`, in test [4], the Potency was 13.5 µM (active).

Turning to `Clc1cc(Cl)c(OCC#CI)cc1Cl`, the values for the Potency in test [1] and in test [4] were 10 µM (active) and 8.49 µM (active), respectively. Moreover, the Potency entry in test [8] is “inactive”.

For `COc1cc(-c2ccc(-[n+]3nc(-c4ccccc4)nn3-c3ccc([N+](=O)[O-])cc3)c(OC)c2)ccc1-[n+]1nc(-c2ccccc2)nn1-c1ccc([N+](=O)[O-])cc1`, the Potency in [7] and in test [5] was 16.9 µM (active) each time.

In the case of `CCOC(=O)C1=C(C)NC(C)=C(C(=O)OCC)C1c1ccccc1C=CC(=O)OC(C)(C)C`, the Potency is 10 µM (active) in test [1]; 15.1 µM (active) in test [2]; 12 µM (active) in [4]; 16.9 µM (active) in test [5]; 10.7 µM (active) in test [8]; 12 µM (active) in test [9].

As for `CC(=O)Oc1cc(C)c(OC(C)=O)c2ccccc12`, the Potency in test [9] is 15.1 µM (active).

In the case of `O=C(O)c1cc(O)c2c(c1)[O][Bi][O]2`, the Potency entry in test [1], in test [7], in test [2], in [3], in [4] and in test [5] was “inactive” throughout. Also, the Potency entry in test [6], in test [8] and in [9] was “inactive” throughout.

For the compound `CCOC(=O)C1=CC2(CC)CCCN3CCc4c(n1c1ccccc41)C32` (stereo unspecified), the Potency in test [1] and in test [3] was 11.2 µM (active) each time.

For `CCOc1ccc2c(c1)C(C)=CC(C)(C)N2`, the Potency entry in [10], in test [7], in test [2], in test [3], in [4] and in test [5] was “inactive” throughout. Further, the Potency result in test [6], in test [8] and in [9] was “inactive” each time.

As for `CC1=C(/C=C/C(C)=C/C=C/C(C)=C/CO)C(C)(C)CCC1`, the Potency entry in [10], in test [7], in [4], in [5], in test [6] and in [8] was “inactive” in each case. Also, in test [9], the Potency result is “inactive”.

On to `Nc1ncnc2c1ncn2[C@@H]1O[C@H](COP(=O)(O)OP(=O)(O)OP(=O)(O)O)[C@@H](O)[C@H]1O`, for which the Potency entry in [1], in [7], in [2], in test [3], in test [4] and in [5] was “inactive” in each case. Moreover, the Potency result in [6], in [8] and in test [9] was “inactive” each time.

Turning to `CCN(CC)CCOc1ccc(-c2nc3cc(Cl)ccc3s2)cc1`, the Potency entry in [1], in test [10], in test [2], in [4], in test [5] and in [6] was “inactive” each time. In addition, the Potency result in test [8] and in test [9] was “inactive” throughout.

Take `O=S(=O)(O)c1cc(O)c2c(N=Nc3ccc(Nc4ccccc4)c4c(S(=O)(=O)O)cccc34)cc(S(=O)(=O)O)cc2c1`: the Potency entry in [7], in test [8] and in test [9] was “inactive” each time.

With `CC(C)=O`, the Potency result in test [10], in [2], in test [3], in test [4], in [5] and in [6] was “inactive” each time. The Potency entry in test [8] and in [9] was “inactive” in each case.

As for `CC(C)N=c1cc2n(-c3ccc(Cl)cc3)c3ccccc3nc-2cc1Nc1ccc(Cl)cc1`, the Potency result in test [1], in test [7], in [2], in [4], in [5] and in test [6] was “inactive” throughout. The Potency entry in [8] and in test [9] was “inactive” throughout. Further, the Potency in test [3] was 3.55 µM (active).

Turning to `CCCCCCOc1ccc(C(=N)N(CCCC)CCCC)c2ccccc12`, the Potency in test [3] was 2.82 µM (active); in [5] it was 16.9 µM (active).

Regarding `CCCCCC(CC)COC(=O)CC(C(=O)OCC(CC)CCCC)S(=O)(=O)O` (stereo unspecified), the Potency entry in test [1] and in test [3] was “inactive” each time.

In the case of `CC(Cc1ccc(O)c(O)c1)C(C)Cc1ccc(O)c(O)c1` (stereo unspecified), the Potency result in test [1], in test [10], in test [4], in test [6], in [8] and in test [9] was “inactive” throughout.

In the case of `CC[C@@]1(O)C(=O)OCc2c1cc1n(c2=O)Cc2cc3c([N+](=O)[O-])cccc3nc2-1`, the Potency in test [1] is 7.94 µM (active); in [2], 10.7 µM (active); in test [3] it was 4.47 µM (active); in test [4] it was 12 µM (active); in test [5], 12 µM (active); in [6], 8.49 µM (active).

With `O=S(=O)(O)O`, the Potency entry in test [1], in test [7], in test [2], in test [3], in [4] and in test [5] was “inactive” throughout. Besides, the Potency entry in test [6], in test [8] and in test [9] was “inactive” in each case.

For `CC1=C(/C=C/C(C)=C/C=C/C(C)=C/C=C/C=C(C)/C=C/C=C(C)/C=C/C2=C(C)CCCC2(C)C)C(C)(C)CCC1`, the Potency entry in test [1], in [7], in test [2], in [3], in test [4] and in [5] was “inactive” each time. The Potency entry in test [6], in test [8] and in test [9] was “inactive” throughout.

Consider `COC(=O)[C@H]1[C@H]2CC3c4[nH]c5ccccc5c4CCN3C[C@@H]2CC[C@@H]1O` (stereo partly specified), for which the Potency entry in test [1] and in test [3] was “inactive” in each case.

As for `O=C(Nc1cccc(C(F)(F)F)c1)c1cc(Br)cc(Br)c1O`, the Potency in [4] was 12 µM (active); in test [8], 15.1 µM (active).
